Test results as given in ChEMBL document CHEMBL3433997, “St. Jude Leishmania screening dataset” (2016).

Columns and labels:
Type in all cases: functional
[1] = molecular target: Solute carrier family 2, facilitated glucose transporter member 1 (Homo sapiens) (UniProt P11166); assay: ST_JUDE_LEISH: Cytotoxicity at 2uM final concentration against transgenic Leishmania Mexicana promastigotes LmGLUT1 that are glucose transport deficient and complemented with the human glucose transporter GLUT1. Activity is measured by DNA content using SYBR green in vitro
[2] = molecular target: Hexose transporter 1 (Plasmodium falciparum) (UniProt O97467); assay: ST_JUDE_LEISH: Cytotoxicity at 2uM final concentration against transgenic Leishmania Mexicana promastigotes LmPfHT that are glucose transport deficient and complemented with the Plasmodium falciparum hexose transporter. Activity is measured by DNA content using SYBR green in vitro
[3] = molecular target: Glucose transporter (Leishmania mexicana) (UniProt O61059); assay: ST_JUDE_LEISH: Cytotoxicity at 2uM final concentration against transgenic Leishmania Mexicana promastigotes LmGT2 that are glucose transport deficient and complemented with the L. Mexicana glucose transporter 2. Activity is measured by DNA content using SYBR green in vitro

Solute carrier family 2, facilitated glucose transporter member 1 (Homo sapiens), sequence (P11166 whole entry): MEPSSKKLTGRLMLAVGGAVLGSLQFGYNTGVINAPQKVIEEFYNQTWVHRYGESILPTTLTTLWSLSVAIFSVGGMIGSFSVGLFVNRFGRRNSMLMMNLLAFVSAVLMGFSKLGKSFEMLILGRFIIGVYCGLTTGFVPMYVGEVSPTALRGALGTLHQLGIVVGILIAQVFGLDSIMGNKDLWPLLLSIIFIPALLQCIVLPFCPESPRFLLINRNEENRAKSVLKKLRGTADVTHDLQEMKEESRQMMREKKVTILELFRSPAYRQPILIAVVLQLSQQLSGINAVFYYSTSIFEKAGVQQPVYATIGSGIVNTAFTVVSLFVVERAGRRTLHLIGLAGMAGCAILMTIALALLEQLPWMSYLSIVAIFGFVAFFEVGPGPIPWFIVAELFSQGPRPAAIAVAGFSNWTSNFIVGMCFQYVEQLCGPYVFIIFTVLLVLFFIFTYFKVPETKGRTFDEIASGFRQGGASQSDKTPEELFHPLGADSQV

Structure (SMILES) | inhibition [1] [%] | inhibition [2] [%] | inhibition [3] [%]
O=C(NC1CC1)c1cnc(N2CCC(COc3cccc(F)c3)CC2)c(Cl)c1 | 1.83 | 2.54 | 0.22
CC(C)(C)c1cc(NC2CC2)nc(-c2ccccn2)n1 | 1.4 | 3.18 | 4.03
CN(C)CCCOc1ccc(CCNCc2cccc(Oc3ccc(Cl)cc3)c2)cc1 | 14 | 16.4 | 13.7
CCCC(=O)Nc1ccc(Cl)c(NC(=O)COc2cc(C)ccc2C(C)C)c1 | 9.77 | 8.41 | 8.05
COc1ccc(OCC(=O)Nc2cc(-c3nc4ccccc4[nH]3)ccc2Cl)cc1 | 6.17 | 6.14 | 3.14
COc1cc(NC(=O)Nc2cc(C)nc3ccccc23)cc(OC)c1 | 0.54 | 0.94 | 2.05
CC(C)CNc1c2c(nc3cnn(-c4c5c(nc6cn[nH]c46)CCCC5)c13)CCCC2 | -3.17 | -1.12 | -2.14
O=S(=O)(NC1CCN(c2ccnc3cc(Cl)ccc23)C1)c1cccs1 (centres undefined) | 0.41 | -0.12 | 1.61
Cc1[nH]c(C)c(-c2ccc(-c3ccc(Cl)cc3)cc2)c(=O)c1Cl | -0.9 | 0.3 | 1.13
CN(CCc1ccccc1)c1ncc(-c2cccc(CNCCC3CCCN3C)c2)cn1 (centres undefined) | 111 | 67 | 109
Cc1csc(-c2nc(NCCc3c(C)noc3C)ncc2-c2ccsc2)n1 | 8.17 | 11.5 | 10.2
Cc1cccc(C(=O)NCCCN2CCC(NC(=O)/C=C/c3ccc(Cl)c(Cl)c3)CC2)c1 | 1.05 | 0.15 | 2.02
COc1ccc(CCNCC(O)COc2nccc3c(S(=O)(=O)N4CCCNCC4)cccc23)cc1OC (centres undefined) | -1.57 | -1.2 | -2.89
Cn1c(=O)c(-c2c(Cl)cccc2Cl)cc2cnc(Nc3ccc(N4CCOCC4)cc3)nc21 | 34.6 | 41 | 11.6
O=C(Nc1ccccc1)N(Cc1cccc(-c2ccc(CNCCc3ccccc3)cc2)c1)C1CCN(Cc2ccccc2)CC1 | 0.46 | -0.56 | 0.13
O=C(Nc1cccc(-c2cc(-c3c(Cl)cccc3Cl)no2)c1)c1cncc(-c2cccs2)c1 | 16 | 11.1 | 10.8
COc1cc(C(=O)NCCCN2CCN(c3cccc(Cl)c3)CC2)ccc1-c1nc2cc(Cl)c(F)cc2[nH]1 | 1.22 | 0.6 | 0.03

Structure (SMILES) | inhibition [1] [%] | inhibition [2] [%] | inhibition [3] [%]
CNC(=O)c1cnc(Nc2ccc(N3CCN(C)CC3)cc2)nc1Nc1cccc(OC(C)C)c1 | 3.75 | 1.38 | -7.72
CCN(CC)CCNc1ccnc2[nH]c3ccc(Cl)cc3c12 | 1.19 | -0.21 | -0.03
CC1CN(Cc2ccc(-c3ccc(-c4nc5cc(F)ccc5[nH]4)cc3)cc2)CC(C)O1 (centres undefined) | 6 | 6.63 | 3.77
COc1ccc(CCc2ccc(-c3c(C)[nH]c(C)c(Cl)c3=O)cc2)cc1OC | 12 | 11 | 10.6
O=C(Nc1cc(Cl)c(Cl)cc1NC(=O)c1cccc(-c2ccccc2)c1O)c1cccc(-c2ccccc2)c1O | 5.1 | 0.97 | 2.6
O=C(NC1CCCC1)c1ccc(N2CCC(NCc3cc4cc(Cl)ccc4[nH]3)CC2)cc1 | 2.79 | 3.34 | 2.98
O=C(NCc1cccc(C(F)(F)F)c1)[C@@H]1CCCN1C(=O)c1ccc(O)c(-c2ccc(Cl)c(Cl)c2)c1 | -0.44 | -0.25 | 0.24
COc1ccc(S(=O)(=O)NC2CCN(CCNC(=O)Nc3cc(C)nc4ccccc34)C2)cc1 (centres undefined) | -0.6 | -0.21 | -0.75
CC[C@H]1CN2CCc3cc(OC)c(OC)cc3[C@@H]2C[C@@H]1CC1=NCCc2c1[nH]c1ccc(OCc3ccccc3)cc21 | 0.63 | 0.59 | 2.89
CC(=O)Nc1ccc2[nH]cc(C3CCN(CC4CCC(NC(=O)/C=C/c5ccccc5Cl)CC4)CC3)c2n1 (centres undefined) | 6.86 | 5.52 | 6.59
CCCNC(=O)CN1CN(c2ccccc2)C2(CCN(C(=O)c3ccc(C(C)(C)C)cc3)CC2)C1=O | -0.42 | 1.19 | -0.87
O=C(Nc1ccc(Cl)cc1)c1ccc(CN2CCCN(CC3CCCCC3)CC2)cc1 | 4.77 | 7.11 | 5.54
N#Cc1cccc(NC(=O)Nc2ccc3c(c2)CCN(C2CCC2)CC3)c1 | 5.45 | 4.43 | 4.94
N#CC1(CCCNCCc2ccc(O)cc2)CCCc2c(O)cccc21 (centres undefined) | 14.1 | 12 | 11.7
Clc1ccc2c(NCc3ccccc3)ccnc2c1 | 1.8 | 3 | -0.97
CC1(CCc2ccccc2)N=C(N)N(Cc2ccccc2)C(=O)C1c1ccc(Cl)c(Cl)c1 (centres undefined) | 3.32 | 2.08 | 0.94
